The whole screen tested about 5,500 compounds, of which about 2,000 (36%) were called active. Not shown: some 18% with an inconclusive outcome. Cut-off read from the data, not from the text of the source: active = normalized growth mostly below about 0.91 (no sharp cut-off); inconclusive = no clear call, values can overlap the other calls; inactive = mostly above about 0.92. The list shows a part of the results.
Assay: chemical genetic growth profiling, strain panel (AID 1159580);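 note: tested at 20 µM; growth read once vehicle control cultures reached saturation at 30 °C; 1 = growth at the plate median or of vehicle wells; lower values mean less growth of the strain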
Settings: growth OD
[1] = S. cerevisiae deletion strains, locus YDL101C, strain DUN1, hits give low values
[2] = S. cerevisiae deletion strains, locus YHR030C, strain SLT2, hits give low values
[3] = S. cerevisiae deletion strains, locus YJR075W, strain HOC1, hits give low values
[4] = S. cerevisiae deletion strains, locus YMR263W, strain SAP30, hits give low values
[5] = S. cerevisiae deletion strains, locus YMR307W, strain GAS1, hits give low values
[6] = S. cerevisiae deletion strains, locus YNL153C, strain GIM3, hits give low values
[7] = S. cerevisiae deletion strains, locus YPL241C, strain CIN2, hits give low values

Measured: normalized growth

COc1ccccc1N1CCN(C(=O)C(C)c2ccc(CC(C)C)cc2)CC1 (centres undefined)
active: [2] 0.802 | S. cerevisiae deletion strains, locus YLR113W, strain HOG1, hits give low values 0.829
inactive: S. cerevisiae deletion strains, locus YAR019C, strain CDC15, hits give low values 0.978 | S. cerevisiae deletion strains, locus YBL105C, strain PKC1, hits give low values 0.983 | S. cerevisiae deletion strains, locus YBR135W, strain CKS1, hits give low values 0.978 | S. cerevisiae deletion strains, locus YBR136W, strain MEC1, hits give low values 0.984 | S. cerevisiae deletion strains, locus YBR160W, strain CDC28, hits give low values 0.975 | S. cerevisiae deletion strains, locus YDL017W, strain CDC7, hits give low values 0.981 | S. cerevisiae deletion strains, locus YDL028C, strain MPS1, hits give low values 0.97 | [1] 0.974 | S. cerevisiae deletion strains, locus YDL108W, strain KIN28, hits give low values 0.968 | S. cerevisiae deletion strains, locus YDL132W, strain cdc53, hits give low values 0.988 | S. cerevisiae deletion strains, locus YDL214C, strain PRR2, hits give low values 0.932 | S. cerevisiae deletion strains, locus YDR052C, strain DBF4, hits give low values 0.99 | S. cerevisiae deletion strains, locus YDR054C, strain cdc34, hits give low values 0.975 | S. cerevisiae deletion strains, locus YDR226W, strain ADK1, hits give low values 0.966 | S. cerevisiae deletion strains, locus YDR477W, strain SNF1, hits give low values 0.921 | S. cerevisiae deletion strains, locus YER123W, strain YCK3, hits give low values 0.923 | S. cerevisiae deletion strains, locus YER133W, strain GLC7, hits give low values 0.954 | S. cerevisiae deletion strains, locus YFL009W, strain cdc4, hits give low values 0.967 | S. cerevisiae deletion strains, locus YFL029C, strain CAK1, hits give low values 0.977 | S. cerevisiae deletion strains, locus YFR003C, strain YPI1, hits give low values 0.983 | S. cerevisiae deletion strains, locus YFR019W, strain FAB1, hits give low values 0.947 | S. cerevisiae deletion strains, locus YFR028C, strain CDC14, hits give low values 0.986 | S. cerevisiae deletion strains, locus YGR040W, strain KSS1, hits give low values 0.936 | S. cerevisiae deletion strains, locus YGR052W, strain FMP48, hits give low values 0.944 | S. cerevisiae deletion strains, locus YGR092W, strain DBF2, hits give low values 0.938 | S. cerevisiae deletion strains, locus YHR079C, strain IRE1, hits give low values 0.93 | S. cerevisiae deletion strains, locus YHR082C, strain KSP1, hits give low values 0.939 | S. cerevisiae deletion strains, locus YHR205W, strain SCH9, hits give low values 0.861 | S. cerevisiae deletion strains, locus YIL147C, strain SLN1, hits give low values 0.981 | S. cerevisiae deletion strains, locus YJL095W, strain BCK1, hits give low values 0.91 | S. cerevisiae deletion strains, locus YJL128C, strain PBS2, hits give low values 0.977 | S. cerevisiae deletion strains, locus YJL157C, strain FAR1, hits give low values 0.968 | S. cerevisiae deletion strains, locus YJR016C, strain ILV3, hits give low values 0.983 | S. cerevisiae deletion strains, locus YJR066W, strain TOR1 (second series), hits give low values 0.946 | S. cerevisiae deletion strains, locus YJR066W, strain TOR1, hits give low values 0.873 | S. cerevisiae deletion strains, locus YKL048C, strain ELM1, hits give low values 0.978 | S. cerevisiae deletion strains, locus YKL067W, strain YNK1, hits give low values 0.933 | S. cerevisiae deletion strains, locus YKL101W, strain HSL1, hits give low values 0.926 | S. cerevisiae deletion strains, locus YKL193C, strain SDS22, hits give low values 0.976 | S. cerevisiae deletion strains, locus YKL203C, strain TOR2, hits give low values 1.01 | S. cerevisiae deletion strains, locus YLR133W, strain CKI1, hits give low values 0.943 | S. cerevisiae deletion strains, locus YLR403W, strain SFP1, hits give low values 0.95 | S. cerevisiae deletion strains, locus YML070W, strain DAK1, hits give low values 0.933 | S. cerevisiae deletion strains, locus YMR001C, strain CDC5, hits give low values 0.972 | S. cerevisiae deletion strains, locus YMR205C, strain PFK2 (second series), hits give low values 0.945 | S. cerevisiae deletion strains, locus YMR277W, strain FCP1, hits give low values 0.966 | S. cerevisiae deletion strains, locus YNL006W, strain LST8, hits give low values 0.964 | S. cerevisiae deletion strains, locus YNL020C, strain ARK1, hits give low values 0.942 | S. cerevisiae deletion strains, locus YNL161W, strain CBK1, hits give low values 0.981 | S. cerevisiae deletion strains, locus YNL183C, strain NPR1, hits give low values 0.963 | S. cerevisiae deletion strains, locus YNL207W, strain RIO2, hits give low values 0.983 | S. cerevisiae deletion strains, locus YNL222W, strain SSU72, hits give low values 0.969 | S. cerevisiae deletion strains, locus YNL307C, strain MCK1 (second series), hits give low values 0.924 | S. cerevisiae deletion strains, locus YOL078W, strain AVO1, hits give low values 0.977 | S. cerevisiae deletion strains, locus YOL136C, strain PFK27, hits give low values 0.909 | S. cerevisiae deletion strains, locus YOR061W, strain CKA2, hits give low values 0.937 | S. cerevisiae deletion strains, locus YOR119C, strain RIO1, hits give low values 0.951 | S. cerevisiae deletion strains, locus YOR231W, strain MKK1, hits give low values 0.904 | S. cerevisiae deletion strains, locus YOR329C, strain SCD5, hits give low values 0.98 | S. cerevisiae deletion strains, locus YPL031C, strain PHO85, hits give low values 0.93 | S. cerevisiae deletion strains, locus YPL153C, strain RAD53, hits give low values 0.919 | S. cerevisiae deletion strains, locus YPL204W, strain HRR25, hits give low values 0.915 | S. cerevisiae deletion strains, locus YPL209C, strain IPL1, hits give low values 0.981 | S. cerevisiae deletion strains, locus YPL256C, strain CLN2, hits give low values 0.877 | S. cerevisiae deletion strains, locus YPR025C, strain CCL1, hits give low values 0.983 | S. cerevisiae deletion strains, locus YPR106W, strain ISR1, hits give low values 0.961 | S. cerevisiae deletion strains, locus YPR111W, strain DBF20, hits give low values 0.95 | S. cerevisiae deletion strains, strain NNK1, hits give low values 0.965 | S. cerevisiae deletion strains, strain TSCII, hits give low values 0.965

COc1ccccc1N1CCN(CCN(C(=O)C2CCCCC2)c2ccccn2)CC1
inactive: S. cerevisiae deletion strains, locus YAL040C, strain CLN3, hits give low values 0.99 | S. cerevisiae deletion strains, locus YCL061C, strain MRC1 (second series), hits give low values 1.01 | S. cerevisiae deletion strains, locus YDR363W, strain ESC2, hits give low values 1.01 | S. cerevisiae deletion strains, locus YER002W, strain NOP16, hits give low values 1.01 | [3] 1.01 | [4] 0.997 | [5] 0.993 | S. cerevisiae deletion strains, locus YNL128W, strain TEP1, hits give low values 1.01 | [6] 1.01 | S. cerevisiae deletion strains, locus YNL175C, strain NOP13, hits give low values 0.999 | S. cerevisiae deletion strains, locus YNL197C, strain WHI3, hits give low values 1 | S. cerevisiae deletion strains, locus YNL224C, strain SQS1, hits give low values 1 | S. cerevisiae deletion strains, locus YOR083W, strain WHI5 (second series), hits give low values 1.05 | [7] 1.01

COc1ccccc1N1CCN(C(=O)c2cccs2)CC1
inactive: S. cerevisiae deletion strains, locus YAL013W, strain DEP1, hits give low values 0.998 | S. cerevisiae deletion strains, locus YBR229C, strain ROT2, hits give low values 1.01 | [1] 0.991 | S. cerevisiae deletion strains, locus YDL134C, strain PPH21, hits give low values 0.959 | S. cerevisiae deletion strains, locus YDR150W, strain NUM1, hits give low values 1.04 | S. cerevisiae deletion strains, locus YEL061C, strain CIN8, hits give low values 1.01 | S. cerevisiae deletion strains, locus YGR078C, strain PAC10, hits give low values 1 | S. cerevisiae deletion strains, locus YGR229C, strain SMI1, hits give low values 0.993 | [2] 0.963 | S. cerevisiae deletion strains, locus YHR087W, strain rtc3, hits give low values 0.985 | S. cerevisiae deletion strains, locus YJR043C, strain POL32, hits give low values 1.01 | [3] 1.03 | S. cerevisiae deletion strains, locus YKL190W, strain CNB1, hits give low values 0.99 | S. cerevisiae deletion strains, locus YLR039C, strain RIC1, hits give low values 1.01 | S. cerevisiae deletion strains, locus YLR058C, strain SHM2 (second series), hits give low values 0.984 | S. cerevisiae deletion strains, locus YLR085C, strain ARP6, hits give low values 0.889 | S. cerevisiae deletion strains, locus YLR262C, strain YPT6, hits give low values 1.13 | S. cerevisiae deletion strains, locus YML094W, strain GIM5, hits give low values 0.972 | S. cerevisiae deletion strains, locus YMR219W, strain ESC1, hits give low values 0.988 | [4] 1.02 | [5] 0.849 | [6] 1.04 | S. cerevisiae deletion strains, locus YNL298W, strain CLA4 (second series), hits give low values 0.981 | S. cerevisiae deletion strains, locus YNL322C, strain KRE1, hits give low values 0.993 | S. cerevisiae deletion strains, locus YNR030W, strain Alg12, hits give low values 0.957 | S. cerevisiae deletion strains, locus YPL055C, strain LGE1, hits give low values 0.99 | [7] 0.957 | S. cerevisiae deletion strains, locus YPR135W, strain CTF4, hits give low values 1.1 | S. cerevisiae strains, strain wild type, hits give low values 0.993
